IL1B secr inh – inflammasome signaling inhibition, IL-1 beta readout | THP-1 LPS/ATP IL-1B secretion, AlphaLISA, 16 h; stronger effect = lower value | 360,000 compounds, 4.7% hits | activity change, % at 57.5 µM; in the data active = activity change below about -50%; inconclusive = mostly about -30% to -49%; also: % is scaled to controls: 0 for no effect and ±100 for the full control effect
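THP-1 cells pretreated 1 hr with compounds (up to 57.5 uM final), then stimulated with LPS (250 ng/mL final) plus ATP (1.25 mM final); secreted IL-1B measured by AlphaLISA after 16 hr, decreased signal indicating inhibition.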
DT40 TDP1 no CPT – qHTS for Inhibitors of human tyrosyl-DNA phosphodiesterase 1 (TDP1): qHTS in cells in absence of CPT. DT40 Tdp1-/- hTDP1 cells, no CPT, ATP luminescence, 48 h. 420,000 compounds, 15% hits. Potency, µM (highest dose often 46.2 µM), without a hit: top-dose activity change, negative = growth inhibition, hits mostly inhibitors; also: potency is read from the fitted curve at half-maximal effect; % is scaled to controls: 0 for no effect and ±100 for the full control effect; nearly all actives have a fitted effect of over 55% in size
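Chicken DT40 Tdp1-/- cells complemented with human TDP1, screened without camptothecin (DMSO vehicle only), 400 cells/well. Compounds pin-transferred, cells incubated at 37 °C for at least 48 hr. Growth read as ATP-dependent luminescence (CellTiter-Glo, 30 min at RT).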
TDP1 cell CPT – growth inhibition of DT40 Tdp1-/-;hTDP1 cells with camptothecin (screen for TDP1 inhibitors); chicken DT40 Tdp1-/-;hTDP1 cells + 20 nM CPT, ATP luminescence, 48 h; Potency, µM (top dose mostly 46.2 µM), without a hit: at the highest dose activity change, negative = growth inhibition, actives largely listed as inhibitors; 420,000 compounds, 12% hits; also: potency is read from the fitted curve at half-maximal effect; % is scaled to controls: 0 for no effect and ±100 for the full control effect; nearly all actives have a fitted effect of over 55% in size
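Cell growth measured by CellTiter-Glo luminescence after a minimum 48 h, 37 C compound exposure with 20 nM CPT in Tdp1-knockout DT40 cells stably expressing hTDP1, seeded 400/well; qHTS titration format.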
DRD3 antagonist – blocks the human D3 dopamine receptor. AID 652054. max response, negative = inhibition, %. P35462. D3R cells, DiscoveRx beta-arrestin luminescence, antagonist mode; stronger effect = lower value. 360,000 compounds, 2.5% hits; in the data active = max response below about -50%; inconclusive = no clear call, values can overlap the other calls; also: % is scaled to controls: 0 for no effect and ±100 for the full control effect
Target sequence (P35462 whole entry, looked up): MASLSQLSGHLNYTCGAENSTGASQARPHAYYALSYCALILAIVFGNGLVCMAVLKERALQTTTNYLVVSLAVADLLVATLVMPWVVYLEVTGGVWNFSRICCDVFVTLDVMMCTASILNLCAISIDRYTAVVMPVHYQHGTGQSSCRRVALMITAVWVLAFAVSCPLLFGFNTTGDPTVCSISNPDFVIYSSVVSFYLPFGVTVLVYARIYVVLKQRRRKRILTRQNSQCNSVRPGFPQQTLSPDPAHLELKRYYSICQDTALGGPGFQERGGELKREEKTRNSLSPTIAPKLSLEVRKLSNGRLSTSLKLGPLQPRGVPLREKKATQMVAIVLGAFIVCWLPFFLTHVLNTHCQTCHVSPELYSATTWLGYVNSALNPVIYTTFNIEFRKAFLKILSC
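Cells expressing the human receptor were seeded at 1500 cells/well, incubated overnight at 37 degrees C in 5% CO2, then exposed to library compounds with dopamine controls for 90 minutes at 37 degrees C before luminescent detection.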
D3 ag – agonists of human D3 dopamine receptor; P35462; D3R DiscoveRx beta-arrestin cells, luminescence, 90 min; max activation, %; 410,000 compounds, 0.58% hits; AID 652048; in the data active = max activation above about 30%; also: 0% is about no effect
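Agonist-mode cell screen: cells plated at 1500/well and incubated overnight at 37 °C, then exposed to library compounds for 90 min at 37 °C. Detection reagent was added for 30–60 min at room temperature, and luminescence was read.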
ClpP mod – qHTS Assay for Activators of ClpP; ATP-dependent Clp protease proteolytic subunit (Bacillus subtilis (strain 168)), P80244; purified B. subtilis ClpP, FRET peptide cleavage, 20 min; Potency, µM (highest dose often 57.5 µM), for the others: at the top dose activity change, negative = active; 340,000 compounds, 1.9% hits; AID 651965, 2013; active = well fitted falling curve with a large enough effect; inconclusive = small, poorly fitted or top-dose-only effect; inactive = no such curve, though single readings can be large or run the other way; also: potency is read from the fitted curve at half-maximal effect; the source files actives as falling curves though it sought activators and does not explain the sign; nearly all actives have a fitted effect of over 65% in size
Target sequence (P80244 whole entry, looked up): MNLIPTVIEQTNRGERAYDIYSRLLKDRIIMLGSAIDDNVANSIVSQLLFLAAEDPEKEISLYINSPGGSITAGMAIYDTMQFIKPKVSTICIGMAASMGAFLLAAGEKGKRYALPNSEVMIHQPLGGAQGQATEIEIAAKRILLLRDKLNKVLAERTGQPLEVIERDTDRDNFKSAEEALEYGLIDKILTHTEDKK
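Purified B. subtilis ClpP, 10 microg/mL final in Tris/HCl pH8 with KCl, BSA, glycerol and Tween-20, cleaved an Abz/nitrotyrosine-quenched decapeptide. Fluorescence (ex 320, em 430) was read at 0 and 20 min at room temperature. Delta was normalized to 5.8 microM ADEP and DMSO/no-enzyme controls.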
Starred values were filed as active, the others as inactive; ? = inconclusive; · = not tested or not shown; [ ] = another dose, or the depositor's remark. Compounds with a hit are over-represented: about 21% of the library has one in this group of screens. Unless noted, calls follow the shape of the dose curve; as a rule, active = well fitted inhibition curve with a large enough effect; inconclusive = small, poorly fitted or top-dose-only effect; inactive = flat fitted curve, though single readings scatter.

SMILES	IL1B secr inh	DT40 TDP1 no CPT	TDP1 cell CPT	DRD3 antagonist	D3 ag	ClpP mod
Cn1ncc(N=Cc2c(O)ccc3ccccc23)c1C(=O)Nc1cccc(Cl)c1	18.5	23.1µM*	?	0.8	-1.6	·
Cc1ccc(NC(=O)c2cc(-n3cnnc3)ccc2Cl)cc1	-7.2	-18.3%	-0.5%	-27.9	15.0	-2.2%
CC1CCC(NC(=O)c2ccc(NC3=NC4CS(=O)(=O)CC4S3)cc2)CC1 (stereo unspecified)	-9.0	4.1%	1.7%	-2.2	3.6	0.8%
COc1ccc(S(=O)(=O)Nc2ccc(F)c(F)c2)cc1C(=O)N1CCOCC1	17.2	-0.4%	-1.9%	9.5	0.5	·
COc1ccc(S(=O)(=O)N2CCCCC2)cc1NC(=O)CN(C)C1CCCCC1	-70.4*	?	?	4.0	-3.7	0.5%
COc1cccc(NC(=O)CN(C)C(=O)CN2C(=O)c3ccc([N+](=O)[O-])cc3C2=O)c1	21.3	-15.6%	19.6%	-4.2	8.3	·
CCN1CCN(c2cc(C)c3cc(NC(=O)Cc4ccccc4OC)ccc3n2)CC1	9.0	-10.7%	9.4%	6.5	-4.2	28.2µM*
CC#CC[N+](C)(C)CCCCCCCCCC	-58.6*	1.84µM*	2.31µM*	11.7	15.4	·
CC(=O)N1CC[n+]2c(-c3ccc(Cl)cc3)csc21	-1.8	23.1µM*	25.9µM*	?	-9.3	0.2%
CCN(c1ccc(OC)cc1)S(=O)(=O)c1cc(-c2cc(C)no2)ccc1OC	0.3	?	-14.8%	-2.1	-7.2	1.0%
COc1ccc(NS(=O)(=O)c2ccc(N3CCCCC3)c(N)c2)cc1	-5.0	1.3µM*	2.59µM*	2.3	-4.0	-2.7%
CCCCCCCCN1C(=O)[C@H](CC(=O)NCc2ccc(C)o2)C[C@@]2(C(=O)OC)CCCCC=C12	-53.9*	20.6µM*	?	-20.3	-4.0	0.8%
COCCNC(=O)C1(C)Cc2c(-c3ccc(NC(C)=O)cc3)ccnc2O1 (stereo unspecified)	0.0	?	?	-1.7	-10.5	4.5%
CC1CCC(C(C)C)C(OCC(O)CN2CCCC(C)C2)C1 (stereo unspecified)	0.0	?	?	?	-18.4	·
Cc1c(NC(=O)Nc2ccc(Cl)cc2)c(=O)n(-c2ccccc2)n1C	4.6	-0.2%	-5.7%	7.2	1.2	-0.1%
COCCNC(=O)/C(C#N)=C/c1cccc(NC(=O)c2ccccc2Cl)c1	-8.3	?	?	?	-11.9	-6.3%
CSCCC(NC(=O)c1ccc(Cl)cc1Cl)C(=O)N(C)Cc1nc2ccccc2c(=O)[nH]1 (stereo unspecified)	-7.2	-21.6%	?	-51.3*	-8.0	0.4%
COC(=O)N1CCC2(CC1)CN(C(=O)Nc1cccc(C#N)c1)C2	·	1.5%	-10.3%	·	·	·
CN(C)S(=O)(=O)c1ccc(C(=O)NCCc2ccco2)cc1	-4.0	23.1µM*	-7.6%	1.8	2.4	·
Cc1ccc(NC(=O)CN2C(=O)CCSc3ccccc32)c(C)c1	·	·	·	·	-2.0	0.9%
CN1CCC(NC(=O)C2(C)CCN2Cc2ccc3ccccc3c2)CC1 (stereo unspecified)	-23.9	-2.4%	0.1%	11.2	-7.2	-0.5%
COCC1CCCN(Cc2ccc3c(c2)CN(C(=O)c2cn4ccc(C)cc4n2)CCO3)C1 (stereo unspecified)	·	-16.6%	-11.2%[9.04 µM]	·	·	·
Cc1cccc(Cl)c1OCCCn1ccnc1	-3.8	?	-8.2%	?	-5.7	-2.9%
CC1(C)Cc2ccccc2-c2nnc(-c3ccco3)n21	-7.0	-13.4%	-15.7%	-51.9*	-6.4	-18.5%
Cc1cccc(/C=C2/Sc3ccc(C(=O)N4CCOCC4)cc3NC2=O)c1	-13.0	?	?	1.8	-1.1	0.7%
SMILES	IL1B secr inh	DT40 TDP1 no CPT	TDP1 cell CPT	DRD3 antagonist	D3 ag	ClpP mod
COc1ccc(NC(=O)COC(=O)/C=C/c2cnc3ccccc3n2)cc1	12.9	3.3%	15.5%	-5.2	1.3	·
O=C1NC[C@H](CCCCN2C[C@H](Cc3ccccc3)N(CCc3ccc(O)cc3)C(=O)C2=O)N(CCc2ccc(O)cc2)C1=O	6.0	-12.4%	-2.5%	7.3	-4.6	-0.9%
CCOc1cc(C2c3c(oc4ccc(F)cc4c3=O)C(=O)N2Cc2ccco2)ccc1O (stereo unspecified)	·	-5.7%	-3.9%	·	5.0	-1.9%
COc1ccc(CCNc2ncnc3onc(C)c23)c(OC)c1	·	0.517µM*	1.16µM*	·	9.9	-1.6%
Cc1ccc(NC(=O)CN2C(=O)NC3(CCCc4ccccc43)C2=O)c(Cl)c1 (stereo unspecified)	9.4	?	-23.2%	-7.3	-2.5	·
CSc1ccc(C2=CC(=O)C[C@H](c3ccc(Cl)cc3)C2)cc1	1.8	?	?	0.0	-5.0	-20.9%
O=C(O)C1CCCCC1C(=O)Nc1ccc(S(=O)(=O)N2CCOCC2)cc1 (stereo unspecified)	26.0	7.7%	0.0%	-5.9	-8.0	·
Cc1ccc2c(c1)-c1cc(C)nn1C(c1ccc3c(c1)OCO3)N2 (stereo unspecified)	-14.0	-21.3%	-6.4%	39.2	0.4	12.6µM*
Cc1cc(N2CCCC2)nc2ccc(NC(=S)NCCCN3CCC(C)CC3)cc12	-140.3*	?	?	-65.6*	-22.7	·
C=CCSc1nnc(C2CCCN(Cc3ccccc3O)C2)n1C (stereo unspecified)	·	-1.6%	-0.2%	·	·	·
CCCN1CCC(=O)N(CCSc2ccc(C)cc2)CC1	10.1	?	?	-18.0	-27.2	-0.9%
N#Cc1ccc(-c2csc(NNC(=O)c3ccc(Br)cc3)n2)cc1	-1.9	5.8µM*	5.17µM*	10.5	1.9	-2.7%
Cc1nn(Cc2c(F)c(F)c(F)c(F)c2F)c(C)c1NC(=O)c1ccc(COc2ccc(F)cc2)o1	?	20.6µM*	16.4µM*	14.8	1.7	1.0%
O=C(Cn1nnc(-c2ccc(CN3CCOCC3)cc2)n1)N(c1ccccc1)c1ccccc1	7.6	20.6µM*	18.4µM*	0.0	-15.0	·
CCc1noc(C)c1C(=O)Nc1nc(-c2ccc(NC(C)=O)cc2)cs1	3.8	20.6µM*	16.4µM*	26.1	4.3	1.0%
CC(=O)Nc1ccc(-c2ccnc3c2CC(C)(C(=O)Nc2ccccc2)O3)cc1 (stereo unspecified)	-23.8	18.4µM*	20.6µM*	-23.2	1.9	4.7%
COc1cccc(CNS(=O)(=O)c2cc(-c3cc(C)no3)ccc2C(C)C)c1	-24.1	?	20.6µM*	?	-8.1	-5.1%
